Data on 100 compounds can be found in PubChem BioAssay AID1259374 (The Scripps Research Institute Molecular Screening Center, 2018).

Out of some 650,000 compounds screened, about 5,900 (0.91%) were called active. Cut-off read from the data, not from the text of the source: active = inhibition above about 50%; inactive = the rest. The sample as a whole holds a higher share of actives than the screen did.

For the assay, the target named is Microphthalmia-associated transcription factor (Homo sapiens) (UniProt O75030). As to the kind of experiment: MITF inhibitors, primary screen, biochemical, AlphaScreen, human (AID 1259374).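 Note: 0% = vehicle wells with protein.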 Particulars: AlphaScreen MITF homodimerization, bead proximity signal; at 2.6 µM; hits give high values. (In Alpha technology, singlet oxygen from a donor bead excites a nearby acceptor bead.)
Chain of Microphthalmia-associated transcription factor (Homo sapiens) (O75030 whole entry, looked up): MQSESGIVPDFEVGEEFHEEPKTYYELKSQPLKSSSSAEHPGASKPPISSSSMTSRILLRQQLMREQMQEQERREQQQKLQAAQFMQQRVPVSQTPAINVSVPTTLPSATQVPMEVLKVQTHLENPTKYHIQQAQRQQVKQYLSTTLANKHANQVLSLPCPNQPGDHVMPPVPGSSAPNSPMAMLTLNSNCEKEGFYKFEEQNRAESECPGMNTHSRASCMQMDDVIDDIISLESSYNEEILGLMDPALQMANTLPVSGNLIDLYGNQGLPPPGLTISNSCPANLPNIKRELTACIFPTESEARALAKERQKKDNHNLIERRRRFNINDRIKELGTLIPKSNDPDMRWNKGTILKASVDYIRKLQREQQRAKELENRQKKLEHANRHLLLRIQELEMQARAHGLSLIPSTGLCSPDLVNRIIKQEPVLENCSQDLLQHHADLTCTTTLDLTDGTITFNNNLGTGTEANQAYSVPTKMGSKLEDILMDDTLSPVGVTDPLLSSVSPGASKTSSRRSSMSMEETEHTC
As for `Oc1ccc(/C=N/Nc2ccccc2Cl)c(O)c1O`, the inhibition is 56.2% (active).

For `CCN1CCN(CCOc2ccc(-c3ccccc3)cc2)CC1`, the inhibition is 76.4% (active).

As to `CC(C(=O)O)N1C(=O)S/C(=C\c2ccccc2)C1=O` (stereo not given), the inhibition was 8.38% (inactive).

In the case of `CC(C)(C)c1ccc(OCCCCNCCO)cc1`, the inhibition was -8.77% (inactive).

Turning to `Cc1cc(C)c(NS(=O)(=O)c2ccc3c(c2)n(C)c(=O)c(=O)n3C)c(C)c1`, the inhibition was 4.25% (inactive).

For the compound `O=C(NCc1ccccc1)N1CCN(c2ccc(-c3ccncc3)nn2)CC1`, the inhibition was -7.08% (inactive).

Turning to `CC(=O)C1=C(O)C(=O)N(CCCN(C)C)C1c1ccc(Br)cc1` (stereo not given), the inhibition was 4.38% (inactive).

As for `CCCCNC(=O)/C(=C/c1ccco1)NC(=O)c1ccccc1`, the inhibition was 5.66% (inactive).

Take `Cc1csc(-c2cnc3ccc(NCCc4cccnc4)nn23)c1`: the inhibition is -21.5% (inactive).

Regarding `O=C(O)c1ccc(/C=N/Nc2ccc3ccccc3n2)cc1`, the inhibition is 10.5% (inactive).

Regarding `O=C(CSc1ccc(-c2ccccn2)nn1)Nc1ccccc1`, the inhibition is 49.6% (inactive).

Consider `Cc1ccc(Nc2nc3nonc3nc2N2CCN(C(=O)c3ccccc3)CC2)cc1Cl`, for which the inhibition is 2.8% (inactive).

With `Cc1ccc(C)c(NC(=S)N(Cc2ccccc2C)CC2CCC(C(=O)O)CC2)c1` (stereo not given), the inhibition is 13.3% (inactive).

With `CC(=O)Nc1cccc(NC(=O)CSc2nc(C(C)(C)C)nc3ccccc23)c1`, the inhibition was 16.8% (inactive).

Turning to `COc1ccc(CN2CCN(S(=O)(=O)c3cc(Br)c(Br)s3)CC2)c(OC)c1OC`, the inhibition was 19.2% (inactive).

`O=C(Cc1cccs1)N/N=C\C=C\c1ccco1`: the inhibition is 64.5% (active).

For `CCOC(=O)c1sc(=S)n(-c2cccc(C(F)(F)F)c2)c1N`, the inhibition is -1.48% (inactive).

For `CCc1ccc(C(=O)CC(c2ccccc2)C2CCCCC2=O)cc1` (stereo not given), the inhibition is 2.82% (inactive).

For the compound `CCOC(=O)C1C(=O)C=C(c2ccc(F)cc2)CC1c1cccs1` (stereo not given), the inhibition is -5.44% (inactive).

Regarding `COc1ccc(C(=O)NC(NC(=O)c2ccc(OC)cc2)c2cccc(OC)c2)cc1`, the inhibition was 9.45% (inactive).

As for `CN(CCC(=O)Nc1cccc(F)c1)Cc1ccccc1`, the inhibition was -7.29% (inactive).

Turning to `O=C(CCc1ccc2c(c1)OCO2)N1CCC(c2[nH]ncc2-c2ccccc2)CC1`, the inhibition was -0.09% (inactive).

Regarding `O=S(=O)(c1ccc(Cl)cc1)N1CCc2ccccc2C1`, the inhibition is 10.1% (inactive).

For the compound `COC(=O)CCS(=O)(=O)c1ccc(C(=O)O)cc1N`, the inhibition is -6.29% (inactive).

As to `COc1ccc2c(c1)CC(C(=O)Nc1ccc(-c3cn[nH]c3)cc1OCc1ccccc1)CO2` (stereo not given), the inhibition was 62.3% (active).

As to `CC(C)N(CCNc1nc(N2CCCC2CO)nc2nc[nH]c12)C(C)C` (stereo not given), the inhibition was 5.38% (inactive).

Regarding `COc1ccccc1OCCOCCOc1ccccc1OC`, the inhibition is -12.3% (inactive).

For `COc1ccc(CN2CCN(Cc3ccccc3C(F)(F)F)CC2)cc1OC`, the inhibition is 75.6% (active).

For the compound `O=[N+]([O-])c1ccccc1S(=O)(=O)N1CCN(C2Cc3ccccc3C2)CC1`, the inhibition was 52.9% (active).

Turning to `COCCCn1c(SCC(=O)NC2CCCCC2)nnc1-c1ccccc1`, the inhibition is 8.3% (inactive).

For the compound `Cc1ccc(NC(=O)C2C3C=CC4(O3)C2C(=O)N(C2CCCCCCC2)C4C(=O)NC2CCCCC2)cc1Cl` (stereo not given), the inhibition is -0.34% (inactive).

With `O=c1c2ccccc2nc(-c2ccc(Cl)cc2)n1CCCCOc1ccccc1F`, the inhibition was -6.63% (inactive).

With `COc1ccc(CN(C)CC(=O)N2CCc3ccccc32)cc1OC`, the inhibition is 0.1% (inactive).

Turning to `Cc1ccc(S(=O)(=O)N/N=C/c2cccnc2)cc1[N+](=O)[O-]`, the inhibition was -30.1% (inactive).

Take `O=C(COC(=O)c1ccco1)Nc1ccc(Cl)c(Cl)c1`: the inhibition is -6.47% (inactive).

`CCCCN(CC)C(=O)c1c[nH]c2ccc(S(=O)(=O)N(C)c3ccc(CC)cc3)cc2c1=O`: the inhibition was 1.47% (inactive).

As for `Cc1ccc(N(C(=O)C(C)Oc2ccccc2)C2C=CS(=O)(=O)C2)cc1` (stereo not given), the inhibition was -4% (inactive).

Regarding `Cc1ccc(C(C)(C)C)c(OCCN2CCNCC2)c1`, the inhibition was 46.6% (inactive).

Consider `CN(C)c1cccc(Nc2ccc(-c3cccc(C=O)c3)cn2)c1`, for which the inhibition was 50.8% (active).

As to `COc1cccc(OC)c1C(=O)N1CCN(Cc2cccnc2)CC1`, the inhibition was 79.5% (active).

For `O=C(Nc1cncc(-c2ccncc2)c1)C1COc2cc3ccccc3cc2O1` (stereo not given), the inhibition is 3.75% (inactive).

For `O=C1O/C(=C(\c2cccc3ccccc23)[N+](=O)[O-])c2ccccc21`, the inhibition is 7.98% (inactive).

Regarding `CCCCC(=O)NC(c1ccco1)c1ccc2cccnc2c1O` (stereo not given), the inhibition was 33% (inactive).

For `O=C(Cc1ccccc1[N+](=O)[O-])NNC(=O)Nc1ccccc1C(F)(F)F`, the inhibition is 13.8% (inactive).

As to `Cc1ccc(C)c(N2CCN(Cc3nnnn3Cc3ccc(F)cc3)CC2)c1`, the inhibition was 13.1% (inactive).

On to `CC(C)CO/N=C1\C[C@@H](O)[C@@H](O)[C@@H]2[C@@H]3C(=O)N([C@@H](C)c4ccccc4)C(=O)[C@@H]3CC[C@@H]12`, for which the inhibition was 114% (active).

For the compound `O=C(c1ccc2c(c1)OCO2)N1CCCCC1c1nc2ccccc2[nH]1` (stereo not given), the inhibition was 10.6% (inactive).

For the compound `COC(=O)Oc1c([N+](=O)[O-])cc2oc(=O)sc2c1[N+](=O)[O-]`, the inhibition was 59.1% (active).

Regarding `COc1ccc(NC(=O)c2cc3n(n2)C(C(F)(F)F)CC(c2ccc(OC)c(OC)c2)N3)cc1OC` (stereo not given), the inhibition was 63.8% (active).

For `O=C(CC1CCCCC1)NCc1ccc(F)cc1`, the inhibition was -4.27% (inactive).

Consider `CCOC(=O)C1CCN(C(=O)c2ccc(N3CC4CC(C3)c3cccc(=O)n3C4)c(NC(=O)c3cccnc3)c2)CC1` (stereo not given), for which the inhibition is -0.93% (inactive).

Turning to `Cc1cccc(N2C(=O)NC(=O)/C(=C\c3ccc(C)o3)C2=O)c1`, the inhibition is 2.19% (inactive).

As for `Cc1ccc(OCCOCCN2CCN(C)CC2)c(Br)c1`, the inhibition was 42.5% (inactive).

Turning to `O=c1c2ccccc2ncn1CCCCOc1ccccc1F`, the inhibition was 52.4% (active).

With `COc1ccccc1NC(=O)CN1C(=O)C2CC=C(Cl)CC2C1=O` (stereo not given), the inhibition was 2.72% (inactive).

As for `CCN(CC)C(=O)C1CCCN(Cc2ccc([N+](=O)[O-])cc2)C1` (stereo not given), the inhibition was 27.7% (inactive).

As to `CSc1ccc(CN2CCN(Cc3cccc(Oc4ccccc4)c3)CC2)cc1`, the inhibition is 52% (active).

In the case of `COc1cc(Br)cc(/C=N/NC(=O)c2cc(-c3ccccc3)n[nH]2)c1O`, the inhibition was -36.5% (inactive).

Turning to `Cc1cccc(NC(=O)C(c2ccccc2)N2CCOCC2)c1` (stereo not given), the inhibition is 2.38% (inactive).

In the case of `Fc1cccc(Cl)c1Cn1nnc(-c2ccncc2)n1`, the inhibition is 74% (active).

`CCCN(CCC)C(=O)C(Cc1ccccc1)N1C(=O)C2C3C=CC(C3)C2C1=O` (stereo not given): the inhibition is -7.73% (inactive).

For the compound `CN1CCN(CCC(=O)N/N=C/c2ccsc2)CC1`, the inhibition was 53.5% (active).

With `CCCOc1ccc(C2C(=O)N(C3CCCCCC3)CC(=O)N2CC2COc3ccccc3O2)cc1OC` (stereo not given), the inhibition is 14.9% (inactive).

For `O=C(CSc1cn(Cc2cccc(F)c2)c2ccccc12)Nc1ccccc1`, the inhibition was -4.78% (inactive).

As to `CC(C)c1ccc(NC(=O)CSc2nnc(CNC(=O)c3ccccc3)n2C)cc1`, the inhibition was 14% (inactive).

On to `Cc1ccccc1-n1c(=S)sc2c(=O)n(-c3ccccc3)c(SCc3cc(=O)n4cc(Cl)ccc4n3)nc21`, for which the inhibition was -24.2% (inactive).

As to `CN(Cc1cccs1)C(=O)CC1(c2cccc(F)c2)CC(=O)N(C2CCCC2)C1=O` (stereo not given), the inhibition was 7.07% (inactive).

For `CCC(C)NCC(=O)Nc1cccc(C)c1C` (stereo not given), the inhibition was -0.21% (inactive).

`CC(C)CC(=O)N1CCc2ccccc21`: the inhibition is 5.19% (inactive).

As to `O=S(=O)(c1cc(Br)ccc1Br)N1CCN(CCO)CC1`, the inhibition was 7.82% (inactive).

In the case of `O=S(=O)(c1ccc(Br)c2ccccc12)N1CCN(Cc2ccccc2)CC1`, the inhibition was 7.47% (inactive).

As for `COC(=O)CSc1nc(C2CC2)nc2ccccc12`, the inhibition is 72.1% (active).

Consider `CCc1ccc(OCCCCn2ccnc2)cc1`, for which the inhibition was 62.2% (active).

As for `COCCN(CCOC)C(=O)CSc1nnc2nc(C)cc(C)n12`, the inhibition is 9.62% (inactive).

In the case of `O=Cc1ccc(OCc2ccc([N+](=O)[O-])cc2)c(I)c1`, the inhibition is 9.55% (inactive).

Take `O=C(NCc1ccccc1)c1ccc2c(c1)nc(SCc1ccc([N+](=O)[O-])cc1)n1c3ccccc3nc21`: the inhibition was 13.9% (inactive).

Regarding `O=C1c2ccccc2C(O)N1Cc1ccccc1` (stereo not given), the inhibition is 3.72% (inactive).

Take `Cc1ccc(S(=O)(=O)NC(=NC(CC(=O)O)C(=O)O)c2ccccc2)cc1` (stereo not given): the inhibition was -0.64% (inactive).

As for `CCOc1cccc2c1N[C@@H](c1ccc(C(=O)O)cc1)[C@H]1CC=C[C@@H]21`, the inhibition is 65.3% (active).

As to `Cc1c(Cl)cccc1NC(=O)c1cc(S(=O)(=O)N2CCC(C)CC2)ccc1F`, the inhibition is 1.77% (inactive).

`O=C(Cc1cccs1)N/N=C\c1ccc(Cl)c(Cl)c1`: the inhibition was -9.59% (inactive).

On to `CC1(C)CC(=O)C2=C(C1)Nc1ccccc1N(C(=O)Cc1ccccc1)C2c1cccc(F)c1` (stereo not given), for which the inhibition was 0.57% (inactive).

In the case of `O=C(N/N=C\c1ccc(Cl)cc1Cl)c1ccccc1O`, the inhibition is 9.14% (inactive).

For the compound `c1cc2c(cc1CN1CCN(C3CCCC3)CC1)OCO2`, the inhibition was 62.8% (active).

On to `CCN1CCN(CCCOc2ccc(C(C)=O)cc2OC)CC1`, for which the inhibition is 77.9% (active).

Regarding `c1ccc(-c2ccccc2OCCCCNCCN2CCOCC2)cc1`, the inhibition was 11.5% (inactive).

For the compound `Cc1cnc(NCc2ccc3c(c2)OCO3)nc1NCCN1CCOCC1`, the inhibition is 16% (inactive).

Regarding `Cc1ccc(/C=C2\N=C(c3cccc(I)c3)OC2=O)cc1`, the inhibition is 12.7% (inactive).

Take `COc1ccc(/C=C/C(=O)NCc2ccccc2OC)cc1`: the inhibition is -9.24% (inactive).

`CCOc1ccc(OCCN2CCNCC2)cc1`: the inhibition was 12.2% (inactive).

Take `CC(C)NC(=O)Cn1nc(SCc2ccccn2)nc1N`: the inhibition is 2.01% (inactive).

`Cc1ccc(C2/C(=C(/O)c3ccc(Cl)cc3)C(=O)C(=O)N2CCN(C)C)cc1` (stereo not given): the inhibition is -18.6% (inactive).

Consider `O=C(Cc1ccccc1)NC(c1ccc(Cl)cc1)c1ccc2cccnc2c1O` (stereo not given), for which the inhibition was -1.99% (inactive).

As to `OCCNCCCOc1ccc(I)cc1`, the inhibition was -4.92% (inactive).

For the compound `Cc1cc(-n2c(C)nc3ccccc3c2=O)ccc1NS(=O)(=O)c1ccccc1`, the inhibition is -5.82% (inactive).

As to `C=CCOc1ccc(C2Nc3ccccc3-c3nnc(SC)nc3O2)cc1` (stereo not given), the inhibition is 3.95% (inactive).

For the compound `Cc1cccc(CNc2ncnc3sc(C(=O)N(C)C4CCOC4)c(C)c23)n1` (stereo not given), the inhibition was -1.76% (inactive).

On to `CCNc1cc(Nc2ccccc2)c2c3c(onc13)-c1ccccc1C2=O`, for which the inhibition is 15.1% (inactive).

With `CC[C@@H]1NC(=O)[C@H]2CN(C(=O)c3cccs3)CCN2C1=O`, the inhibition is 14.5% (inactive).

On to `Cn1ccnc1SCc1cc(=O)c(OC(=O)c2ccccc2I)co1`, for which the inhibition is -3.29% (inactive).

One may read the inhibition as the relative decrease from the control value, in per cent.
